Screens (PubChem BioAssay)
Mtb UGM inh = M. tuberculosis UGM enzyme inhibitors, primary screen, biochemical, fluorescence polarization, single point. UDP-galactopyranose mutase (Mycobacterium tuberculosis (strain ATCC 25618 / H37Rv)), …. purified UGM, fluorescence polarization probe displacement. inhibition, % at 10 µM. 320,000 tested, 0.06% active; in the data active means inhibition above about 10%, passing the limit was not always enough
FadD28 binding = inhibitors of FadD28 bisubstrate probe binding, primary screen, biochemical, fluorescence polarization, single point | Mycobacterium tuberculosis FadD28 fatty-acid-AMP ligase | 360,000 tested, 0.22% active | inhibition, % at 12.5 µM; in the data active means inhibition above about 8.5%, passing the limit was not always enough
RecA splice inh = Mtb RecA intein splicing inhibitors, primary screen, biochemical, fluorescence, HTS; cell-free RecA intein splicing; inhibition, % (test concentration not listed); Protein RecA (Mycobacterium tuberculosis (strain ATCC 25618 / H37Rv)), P9WHJ3; 290,000 tested, 0.75% active; in the data active means inhibition above about 30%
Target sequence (P9WHJ3 whole entry, looked up, canonical isoform): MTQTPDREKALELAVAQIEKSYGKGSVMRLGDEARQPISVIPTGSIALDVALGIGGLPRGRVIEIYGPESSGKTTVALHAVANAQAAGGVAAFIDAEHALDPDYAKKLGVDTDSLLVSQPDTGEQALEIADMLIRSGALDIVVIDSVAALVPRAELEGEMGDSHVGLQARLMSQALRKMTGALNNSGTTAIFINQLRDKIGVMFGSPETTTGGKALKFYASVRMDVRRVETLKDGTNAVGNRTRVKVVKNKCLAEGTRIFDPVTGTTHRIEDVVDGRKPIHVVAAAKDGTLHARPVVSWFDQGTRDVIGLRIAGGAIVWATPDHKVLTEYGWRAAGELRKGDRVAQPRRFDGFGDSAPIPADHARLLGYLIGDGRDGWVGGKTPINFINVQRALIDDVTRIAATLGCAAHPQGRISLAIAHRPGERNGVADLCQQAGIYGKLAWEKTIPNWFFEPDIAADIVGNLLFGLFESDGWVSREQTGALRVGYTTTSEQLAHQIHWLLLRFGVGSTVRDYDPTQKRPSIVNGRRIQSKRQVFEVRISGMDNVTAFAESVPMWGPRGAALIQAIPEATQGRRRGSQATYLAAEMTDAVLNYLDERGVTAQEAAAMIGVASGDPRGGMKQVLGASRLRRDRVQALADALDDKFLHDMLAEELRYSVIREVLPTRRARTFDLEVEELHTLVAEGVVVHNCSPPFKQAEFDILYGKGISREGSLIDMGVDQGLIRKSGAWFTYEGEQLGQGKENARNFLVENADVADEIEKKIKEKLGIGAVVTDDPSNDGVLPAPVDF
Mtb bLac sens = beta-lactam sensitization of Mtb H37Rv, H37Rv; M. tuberculosis H37Rv growth with meropenem, percent inhibition; inhibition, % at 25 µM; 330,000 tested, 0.27% active; call rule not given here;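 further: growth measured after seven days incubation then overnight dye step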
Rv3671c protease = Rv3671c serine protease inhibitors, primary screen, biochemical, fluorescence polarization, M. tuberculosis H37Rv; inhibition, % at 5.96 µM; 320,000 tested, 0.048% active; AID 2606, 2010; in the data active means inhibition above about 38%;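 further: extracellular domain of Rv3671c used as enzyme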
Mtb hypoxia inh = PubChem AID 1159583 | M. tuberculosis hypoxia-regulated fluorescent reporter, fluorescence | fluorescence inhibition, % (no concentration beside the values) | 300,000 tested, 0.1% active; in the data active means fluorescence inhibition mostly above about 23%, no sharp cut-off; inactive means mostly below about 17%
Large screens that a line does not name were inactive. This is a sample that favours compounds with a hit; in the whole collection about 0.92% have one here.

CCOCCCn1c(SCC(=O)Nc2oc(C)c3c(C)n[nH]c(=O)c23)nc2ccccc2c1=O	none (no result: Mtb UGM inh, RecA splice inh, Mtb bLac sens, Rv3671c protease)
Cc1cccc(N2C(=O)c3cccc4c(N)ccc(c34)C2=O)c1	Mtb UGM inh 39 (no result: Mtb hypoxia inh)
CN1C2C=C3C(C#N)=C(N)C(C#N)(C#N)[C@H](c4c(F)cccc4F)[C@H]3C1CC2 (stereo partly drawn)	none
COc1ccc(C2=Nn3c(nnc3-c3ccccn3)SC2)cc1	none
O=C(CN(c1cccc(Br)c1)S(=O)(=O)c1ccccc1)N/N=C/c1cc([N+](=O)[O-])ccc1O	RecA splice inh 33 (no result: Mtb hypoxia inh)
Cn1c(=O)c2[nH]c(SCCN)nc2n(C)c1=S	none (no result: Mtb UGM inh, RecA splice inh, Mtb bLac sens, Rv3671c protease, Mtb hypoxia inh)
COC(=O)c1ccc(C2Nc3ccc(C(C)=NNC(=O)C(OC)c4ccccc4)cc3C3C=CCC32)cc1 (stereo not drawn)	none (no result: Mtb UGM inh, FadD28 binding, RecA splice inh, Mtb bLac sens, Rv3671c protease)
c1ccc(-c2nc(N3CCCCCC3)nc(-n3ccnc3)n2)cc1	RecA splice inh 46 (not shown: Mtb hypoxia inh)
C=C(C)[C@@H]1CC=C(CN2CCN(Cc3ccccc3)CC2)CC1	Mtb hypoxia inh 35
C=CCn1cc(CN2CCC(C(=O)Nc3ccc(Oc4cccnc4)cc3)CC2)c(C)n1	FadD28 binding 16
CN(CC(=O)Nc1cccc(F)c1)C(=O)Cn1c(=O)cnc2ccccc21	FadD28 binding 55
O=C(CSCC(=O)Nc1ccccc1)N/N=C/c1c(O)ccc2ccccc12	none (no result: Mtb bLac sens, Mtb hypoxia inh)
O=C(C1CCC(CNc2c(N3CCCC3)c(=O)c2=O)CC1)N1CCc2ccccc21 (stereo not drawn)	none
Cn1c2ccccc2c(=O)n2c(=O)c3ccccc3cc12	RecA splice inh 93 (no result: FadD28 binding, Mtb hypoxia inh)
O=C(O)c1ccccc1-c1ccc(C=c2sc3nc4cc(Br)cnc4n3c2=O)o1	FadD28 binding 13 (no result: Mtb UGM inh, RecA splice inh, Mtb bLac sens, Rv3671c protease)
CCn1cc(CN2CCC(C(=O)Nc3ccc(Oc4cccnc4)cc3)CC2)c(C)n1	FadD28 binding 13, Mtb bLac sens inconclusive (no result: RecA splice inh)
N#CCC(=O)Nc1ccc(C(=O)OCC(=O)Nc2cccc(C(F)(F)F)c2)cc1	FadD28 binding 11
CC(C)CCN1C(=O)c2cccc3c(N)ccc(c23)C1=O	Mtb UGM inh 18 (no result: Mtb hypoxia inh)
COc1ccc(NC(=O)/C(C#N)=C/c2ccc[nH]2)c(OC)c1	none
CCc1ccc(C(=O)COC(=O)c2cncc(Br)c2)cc1	none
O=C(CSc1ccc(-c2nc3ccccc3[nH]2)cn1)Nc1ccc(S(=O)(=O)N2CCCC2)cc1	FadD28 binding 22 (no result: Mtb hypoxia inh)
CCOc1ccccc1-c1c2cc(O)c(=O)cc-2oc2cc(O)c(O)cc12	FadD28 binding 130.7, Mtb hypoxia inh 36.9 (no result: Mtb UGM inh, RecA splice inh, Mtb bLac sens, Rv3671c protease)
COc1ccccc1N1CCN(Cc2cccc(OC)c2OC)CC1	none (no result: RecA splice inh)
Cc1ccc(-n2c(O)c(/C=N/c3ncc(Br)cc3Br)c(=O)[nH]c2=O)cc1	none (no result: Mtb hypoxia inh)
CCNc1ccc(S(=O)(=O)N2CCCCC2)cn1	none (no result: RecA splice inh)
O=C(O)c1ccc2nc(-c3ccco3)c(-c3ccco3)nc2c1	FadD28 binding 13 (no result: Mtb UGM inh, Mtb bLac sens, Rv3671c protease)
O=C(O)c1cccc2cccc(-c3c4ccc(=O)c(O)c-4oc4c(O)c(O)ccc34)c12	FadD28 binding 44 (no result: Mtb UGM inh, RecA splice inh, Mtb bLac sens, Rv3671c protease, Mtb hypoxia inh)
C/C(=N\NC(N)=O)c1ccccc1	none (no result: Mtb hypoxia inh)
Cc1cccc(OCC(=O)NC(C)C(=O)N/N=C/c2c(OCc3ccccc3)ccc3ccccc23)c1 (stereo not drawn)	none (no result: Mtb hypoxia inh)
COc1cc(C2C(C#N)=C(N)Oc3c2c(-c2ccccc2)nn3-c2ccccc2)cc(OC)c1OC (stereo not drawn)	RecA splice inh 70
Cc1ccc(C(=O)OCC(=O)Nc2ccccc2Cl)c(O)c1	none
COC1=C/C(=C/c2c(N)n3nc(-c4ccc(C)cc4)sc3nc2=O)C=CC1=O	none (no result: Mtb UGM inh, RecA splice inh, Mtb bLac sens, Rv3671c protease)
CCN(CC)c1ccc2nc3c4ccccc4c(=O)cc-3oc2c1	none (no result: FadD28 binding, Rv3671c protease)
O=C(COC(=O)c1ccc(O)cc1O)Nc1cccc2ccccc12	FadD28 binding 12 (no result: RecA splice inh)
CC(NC(=O)/C(C#N)=C/c1ccco1)c1ccccc1 (stereo not drawn)	none
Cn1nc(-c2ccccc2)c(N2CCCCC2)cc1=O	none
CCOC(=O)CSCC(=O)N1N=C(c2cccs2)CC1c1ccc(F)cc1 (stereo not drawn)	RecA splice inh 32
COc1ccc(C(=O)N/N=C(\C)c2ccc3c(c2)C2C=CCC2C(c2ccccc2)N3)cc1 (stereo not drawn)	none (no result: RecA splice inh, Mtb hypoxia inh)
C=C(C)C1CC=C(CN2CCN(Cc3ccccc3)CC2)CC1 (stereo not drawn)	none
N#Cc1ccc(C(=O)Nc2cc(C3CC3)nn2-c2ccccc2)cc1	none
O=C1c2ccccc2C(=O)c2[nH]cnc21	none (no result: Rv3671c protease, Mtb hypoxia inh)
CCOc1ccc(-c2nnc(NC(=O)CCCOc3cccc(C)c3)o2)cc1	none
O=C(NC1CCCCC1)c1cccc2c1C(=O)c1ccc(N3CCC(Cc4ccccc4)CC3)cc1S2(=O)=O	Mtb UGM inh 19.1 (no result: RecA splice inh)
CCOC1=C/C(=C/c2c(N)n3oc(C)cc3nc2=O)C=CC1=O	RecA splice inh 38 (no result: FadD28 binding)
O=C1NC(=S)S/C1=C\c1cc(Cl)cc(Cl)c1O	FadD28 binding 33 (no result: Mtb UGM inh, RecA splice inh, Mtb bLac sens, Rv3671c protease)
CCn1c(SCC(=O)NN=Cc2ccc(OC)c(OC)c2)nc2ccccc21	none (no result: Mtb UGM inh, FadD28 binding, RecA splice inh, Mtb bLac sens, Rv3671c protease)
CN(C)C(=O)N1CCN(S(=O)(=O)c2ccc3ccccc3c2)CC1	none (no result: RecA splice inh)
C=CCOc1c(OC)cc(/C=N/Nc2cccc(C(=O)O)c2)c(Br)c1Br	FadD28 binding 16 (no result: Mtb hypoxia inh)
O=C1COc2ccc(C(=O)CCl)cc2N1	RecA splice inh 32 (no result: Mtb bLac sens, Mtb hypoxia inh)
O=C(Nc1nc(-c2ccccn2)cs1)c1ccc(-c2ccccc2F)o1	none (no result: RecA splice inh)
COc1cccc(NS(=O)(=O)c2ccc3c(c2)C2C=CCC2C(c2ccc(C(=O)O)cc2)N3)c1 (stereo not drawn)	FadD28 binding 22
COc1ccc(C2C(C#N)=C(N)Oc3n[nH]c(C)c32)cc1Cn1nc(C)c([N+](=O)[O-])c1C (stereo not drawn)	RecA splice inh 84 (no result: Mtb hypoxia inh)
CCC(=O)c1ccc(OCC(=O)c2ccc3c(c2)NC(=O)CO3)cc1	none
Cc1nn(-c2ccc(N3CCOCC3)nn2)c(C)c1CCC(=O)N1CCN(C)CC1	Mtb hypoxia inh 75
COc1ccc(N=Nc2nc3ccc(Br)cc3n2C)cc1	Mtb UGM inh 66.4 (not shown: Mtb hypoxia inh)
COc1ccc(-c2csc(Nc3ccc(S(=O)(=O)Nc4cc(OC)nc(OC)n4)cc3)n2)cc1	FadD28 binding 11.9
CCOC(=O)N1CCN(C(=O)CSCC(=O)Nc2nc(-c3cccs3)cs2)CC1	none
COc1cc(/C=C2/SC(=S)N(CC(=O)O)C2=O)ccc1OC(=O)c1cccs1	none
CCN(CC)CCCNC(=O)c1cc(Sc2nnc(C)s2)nc2ccccc12	Mtb UGM inh 25
CC1(C)CC(=O)C2=C(C1)NC1=C(C(=O)c3ccccc31)C2c1cc([N+](=O)[O-])ccc1O (stereo not drawn)	FadD28 binding 21
CCC1CCCCN1C(=O)c1cc2cc(Br)ccc2oc1=O (stereo not drawn)	none (no result: Mtb hypoxia inh)
CC(=O)c1ccc(OC(=O)CCN2c3ccccc3Sc3ccccc32)cc1	none
CCOC1=C/C(=C/c2c(N)n3nc(-c4ccccc4)sc3nc2=O)C=CC1=O	FadD28 binding 16 (no result: Mtb UGM inh, Mtb bLac sens, Rv3671c protease)
Oc1cccc2cc3cccc(O)c3c(O)c12	Rv3671c protease 37.8 (no result: Mtb hypoxia inh)
Cc1cc(O)ccc1C1(c2ccc(O)cc2C)OC(=O)c2ccccc21	none (no result: Mtb hypoxia inh)
Nc1ccc(-c2c3ccc(=O)cc-3oc3cc(O)ccc23)cc1C(=O)O	Mtb UGM inh 45.4 (no result: Mtb hypoxia inh)
COCCN(Cc1ccc(C)cc1)C(=O)[C@H]1O[C@@H](n2ccc(=O)[nH]c2=O)[C@H](O)[C@@H]1O	none (no result: Mtb UGM inh, RecA splice inh, Mtb bLac sens, Rv3671c protease, Mtb hypoxia inh)
